Article PMC7862700, “An all-to-all approach to the identification of sequence-specific readers for epigenetic DNA modifications on cytosine”

Columns and labels:
Assay in all cases: DAPPL (digital affinity profiling via proximity ligation, sequencing); 10 mM Tris-HCl pH 7.5, 50 mM NaCl, 1 mM DTT, 4% glycerol, room temperature, 30 min; GST-TFs on glutathione beads, 16-mer random dsDNA library, 0.1% formaldehyde crosslink after washing; high values mean tight binding
FLI1 = molecular target: T1, FLI1 (Homo sapiens, UniProt Q01543 1-452); details: protein: recombinant; tags: N-terminal GST; dsDNA, one strand shown
T1 sequence: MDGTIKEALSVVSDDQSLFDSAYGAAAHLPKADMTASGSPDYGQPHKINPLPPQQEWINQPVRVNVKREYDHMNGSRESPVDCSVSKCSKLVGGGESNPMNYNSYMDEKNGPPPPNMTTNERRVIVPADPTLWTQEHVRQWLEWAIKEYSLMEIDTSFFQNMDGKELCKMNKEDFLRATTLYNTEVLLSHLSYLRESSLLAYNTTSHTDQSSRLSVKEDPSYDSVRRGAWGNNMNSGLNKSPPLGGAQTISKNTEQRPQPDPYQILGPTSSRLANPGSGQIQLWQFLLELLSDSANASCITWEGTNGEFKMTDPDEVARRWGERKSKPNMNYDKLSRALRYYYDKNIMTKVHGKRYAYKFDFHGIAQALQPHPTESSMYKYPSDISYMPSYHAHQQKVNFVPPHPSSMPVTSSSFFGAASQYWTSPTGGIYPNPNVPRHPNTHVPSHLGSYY
Summary of the method: (§1)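 Pools of DNA-barcoded human transcription factors, expressed in yeast as GST fusions on glutathione beads and combined with a tag-only sample, were incubated with 200 nmole of a 16-mer random double-stranded DNA library. Incubation took 30 min at room temperature in Tris/NaCl/DTT/glycerol buffer and was followed by washing, 0.1% formaldehyde crosslinking, proximity ligation (BsaI/T4 ligase, 1 h, 37 °C), PCR amplification and sequencing on an Illumina NextSeq500. Binding signal is the ratio of a hexamer's read frequency for a factor to its frequency for the tag-only sample.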

ELK1 = molecular target: T2, ELK1 (Homo sapiens, UniProt P19419 1-428); details: protein: recombinant; tags: N-terminal GST; dsDNA, one strand shown
T2 sequence: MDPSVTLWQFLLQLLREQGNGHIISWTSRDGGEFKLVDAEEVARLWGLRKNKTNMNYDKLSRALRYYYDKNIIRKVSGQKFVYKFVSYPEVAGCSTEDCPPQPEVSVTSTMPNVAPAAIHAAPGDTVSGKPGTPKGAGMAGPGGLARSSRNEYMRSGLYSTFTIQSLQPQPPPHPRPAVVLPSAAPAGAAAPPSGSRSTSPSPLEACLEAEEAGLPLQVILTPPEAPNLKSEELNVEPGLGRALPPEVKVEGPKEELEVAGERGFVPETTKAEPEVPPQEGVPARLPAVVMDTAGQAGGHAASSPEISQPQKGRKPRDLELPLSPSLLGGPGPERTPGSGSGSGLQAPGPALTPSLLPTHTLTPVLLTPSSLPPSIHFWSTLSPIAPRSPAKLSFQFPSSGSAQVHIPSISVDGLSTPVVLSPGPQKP
Summary of the method: as §1

GABPA = molecular target: T3, GABPA (Homo sapiens, UniProt Q06546 1-454); details: protein: recombinant; tags: N-terminal GST; dsDNA, one strand shown
T3 sequence: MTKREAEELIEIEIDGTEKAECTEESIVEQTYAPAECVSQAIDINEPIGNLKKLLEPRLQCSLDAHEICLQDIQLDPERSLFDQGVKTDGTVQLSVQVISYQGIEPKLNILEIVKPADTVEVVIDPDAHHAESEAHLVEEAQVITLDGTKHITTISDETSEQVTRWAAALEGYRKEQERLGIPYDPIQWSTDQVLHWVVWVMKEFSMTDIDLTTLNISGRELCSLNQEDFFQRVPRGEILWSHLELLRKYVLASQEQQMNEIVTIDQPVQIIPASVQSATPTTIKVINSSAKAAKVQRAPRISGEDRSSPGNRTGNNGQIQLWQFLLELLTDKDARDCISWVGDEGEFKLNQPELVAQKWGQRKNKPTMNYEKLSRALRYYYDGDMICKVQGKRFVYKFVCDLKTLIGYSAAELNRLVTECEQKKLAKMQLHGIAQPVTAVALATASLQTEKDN
Summary of the method: as §1

ERG = molecular target: T4, ERG (Homo sapiens, UniProt P11308 1-479); details: protein: recombinant; tags: N-terminal GST; dsDNA, one strand shown
T4 sequence: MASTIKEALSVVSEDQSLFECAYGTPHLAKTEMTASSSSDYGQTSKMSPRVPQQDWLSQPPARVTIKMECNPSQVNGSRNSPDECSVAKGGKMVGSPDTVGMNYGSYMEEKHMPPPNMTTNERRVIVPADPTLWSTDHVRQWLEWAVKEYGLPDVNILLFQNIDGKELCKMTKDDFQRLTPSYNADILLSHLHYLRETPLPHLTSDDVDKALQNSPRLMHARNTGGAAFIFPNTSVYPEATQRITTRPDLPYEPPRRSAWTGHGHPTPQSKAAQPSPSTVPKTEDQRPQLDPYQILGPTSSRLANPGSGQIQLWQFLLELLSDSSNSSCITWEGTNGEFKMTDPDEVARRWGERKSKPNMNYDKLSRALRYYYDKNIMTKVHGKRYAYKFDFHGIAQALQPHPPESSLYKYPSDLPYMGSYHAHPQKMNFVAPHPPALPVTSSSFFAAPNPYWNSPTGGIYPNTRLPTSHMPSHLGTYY
Summary of the method: as §1

ELF1 = ELF1 (Homo sapiens, UniProt P32519 1-619); details: protein: recombinant; tags: N-terminal GST; dsDNA, one strand shown
Summary of the method: as §1

EHF = molecular target: T5, EHF (Homo sapiens, UniProt Q9NZC4 1-300); details: protein: recombinant; tags: N-terminal GST; dsDNA, one strand shown
T5 sequence: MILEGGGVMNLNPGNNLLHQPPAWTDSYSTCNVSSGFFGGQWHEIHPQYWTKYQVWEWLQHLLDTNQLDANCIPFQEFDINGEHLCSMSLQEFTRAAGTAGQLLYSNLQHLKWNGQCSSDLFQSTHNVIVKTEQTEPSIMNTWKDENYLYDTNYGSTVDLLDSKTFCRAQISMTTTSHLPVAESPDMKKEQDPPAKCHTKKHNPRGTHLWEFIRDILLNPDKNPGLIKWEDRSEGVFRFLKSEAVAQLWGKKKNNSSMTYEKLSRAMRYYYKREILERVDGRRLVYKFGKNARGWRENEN
Summary of the method: as §1

SPI1 = SPI1 (Homo sapiens, UniProt P17947 1-270); details: protein: recombinant; tags: N-terminal GST; dsDNA, one strand shown
Summary of the method: as §1

SPIB = SPIB (Homo sapiens, UniProt Q01892 1-262); details: protein: recombinant; tags: N-terminal GST; dsDNA, one strand shown
Summary of the method: as §1

ELK3 = molecular target: T6, ELK3 (Homo sapiens, UniProt P41970 1-407); details: protein: recombinant; tags: N-terminal GST; dsDNA, one strand shown
T6 sequence: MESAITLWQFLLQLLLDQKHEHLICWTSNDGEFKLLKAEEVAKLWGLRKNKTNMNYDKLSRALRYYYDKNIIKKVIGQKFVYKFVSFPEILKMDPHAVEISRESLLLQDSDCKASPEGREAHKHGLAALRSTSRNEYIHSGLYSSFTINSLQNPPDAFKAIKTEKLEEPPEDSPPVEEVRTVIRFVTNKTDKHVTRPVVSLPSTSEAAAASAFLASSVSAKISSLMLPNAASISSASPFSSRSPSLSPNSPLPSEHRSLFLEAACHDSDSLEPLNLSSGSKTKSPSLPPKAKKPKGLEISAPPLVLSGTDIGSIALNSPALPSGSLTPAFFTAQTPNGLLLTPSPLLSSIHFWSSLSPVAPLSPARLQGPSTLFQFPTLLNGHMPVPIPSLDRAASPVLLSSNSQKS
Summary of the method: as §1

FEV = molecular target: T7, FEV (Homo sapiens, UniProt Q99581 1-238); details: protein: recombinant; tags: N-terminal GST; dsDNA, one strand shown
T7 sequence: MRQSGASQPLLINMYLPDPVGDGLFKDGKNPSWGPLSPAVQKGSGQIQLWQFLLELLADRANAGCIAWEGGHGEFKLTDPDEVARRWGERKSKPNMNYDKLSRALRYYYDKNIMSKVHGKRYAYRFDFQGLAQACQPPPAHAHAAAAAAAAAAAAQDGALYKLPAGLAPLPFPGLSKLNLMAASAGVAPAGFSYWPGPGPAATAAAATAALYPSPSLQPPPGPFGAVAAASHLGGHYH
Summary of the method: as §1

ETV5 = ETV5 (Homo sapiens, UniProt P41161 1-510); details: protein: recombinant; tags: N-terminal GST; dsDNA, one strand shown
Summary of the method: as §1

HSF1 = HSF1 (Homo sapiens, UniProt Q00613 1-529); details: protein: recombinant; tags: N-terminal GST; chain copies: 3; dsDNA, one strand shown
Summary of the method: as §1

SPIC = molecular target: T8, SPIC (Homo sapiens, UniProt Q8N5J4 1-248); details: protein: recombinant; tags: N-terminal GST; dsDNA, one strand shown
T8 sequence: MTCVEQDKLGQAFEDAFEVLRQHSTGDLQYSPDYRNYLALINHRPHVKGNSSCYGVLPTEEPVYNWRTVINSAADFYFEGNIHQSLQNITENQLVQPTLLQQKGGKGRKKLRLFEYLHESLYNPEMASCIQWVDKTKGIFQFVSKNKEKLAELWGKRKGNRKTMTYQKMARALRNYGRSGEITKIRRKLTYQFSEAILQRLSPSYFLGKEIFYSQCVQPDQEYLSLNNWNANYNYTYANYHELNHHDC
Summary of the method: as §1

ELF4 = ELF4 (Homo sapiens, UniProt Q99607 1-663); details: protein: recombinant; tags: N-terminal GST; dsDNA, one strand shown
Summary of the method: as §1

ELK4 = molecular target: T9, ELK4 (Homo sapiens, UniProt P28324-2 1-405); details: protein: recombinant; tags: N-terminal GST; dsDNA, one strand shown
T9 sequence: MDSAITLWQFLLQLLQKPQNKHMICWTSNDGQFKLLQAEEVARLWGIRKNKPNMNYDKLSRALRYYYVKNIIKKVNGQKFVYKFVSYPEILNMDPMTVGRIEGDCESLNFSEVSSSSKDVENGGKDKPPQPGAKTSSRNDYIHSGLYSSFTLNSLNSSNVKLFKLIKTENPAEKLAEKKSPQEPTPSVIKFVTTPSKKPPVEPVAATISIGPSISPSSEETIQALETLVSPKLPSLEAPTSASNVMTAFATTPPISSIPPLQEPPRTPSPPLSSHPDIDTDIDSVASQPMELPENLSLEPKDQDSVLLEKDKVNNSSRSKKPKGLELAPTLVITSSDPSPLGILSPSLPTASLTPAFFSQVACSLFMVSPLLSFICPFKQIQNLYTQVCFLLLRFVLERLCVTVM
Summary of the method: as §1

ETV2 = molecular target: T10, ETV2 (Homo sapiens, UniProt O00321 1-342); details: protein: recombinant; tags: N-terminal GST; dsDNA, one strand shown
T10 sequence: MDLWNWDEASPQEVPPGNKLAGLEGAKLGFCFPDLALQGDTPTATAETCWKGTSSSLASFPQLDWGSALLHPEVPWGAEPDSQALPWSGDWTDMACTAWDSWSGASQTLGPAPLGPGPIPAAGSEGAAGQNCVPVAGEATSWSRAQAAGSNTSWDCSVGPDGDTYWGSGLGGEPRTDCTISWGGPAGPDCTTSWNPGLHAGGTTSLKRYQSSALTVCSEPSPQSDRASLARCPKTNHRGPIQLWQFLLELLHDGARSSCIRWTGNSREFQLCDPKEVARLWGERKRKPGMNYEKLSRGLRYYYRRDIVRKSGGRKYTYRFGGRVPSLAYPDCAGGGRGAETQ
Summary of the method: as §1

ELF3 = molecular target: T11, ELF3 (Homo sapiens, UniProt P78545 1-371); details: protein: recombinant; tags: N-terminal GST; dsDNA, one strand shown
T11 sequence: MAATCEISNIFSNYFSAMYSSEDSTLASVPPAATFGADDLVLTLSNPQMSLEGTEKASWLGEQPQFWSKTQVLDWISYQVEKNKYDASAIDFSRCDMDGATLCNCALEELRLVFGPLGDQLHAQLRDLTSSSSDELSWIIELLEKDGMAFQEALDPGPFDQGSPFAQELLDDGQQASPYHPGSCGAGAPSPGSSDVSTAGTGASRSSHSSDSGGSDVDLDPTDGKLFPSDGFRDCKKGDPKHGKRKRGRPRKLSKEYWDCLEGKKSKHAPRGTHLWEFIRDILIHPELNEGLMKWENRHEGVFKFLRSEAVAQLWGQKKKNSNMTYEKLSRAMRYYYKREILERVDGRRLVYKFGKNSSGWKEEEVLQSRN
Summary of the method: as §1

CRX = CRX (Homo sapiens, UniProt O43186 1-299); details: protein: recombinant; tags: N-terminal GST; dsDNA, one strand shown
Summary of the method: as §1

ETV1 = ETV1 (Homo sapiens, UniProt P50549 1-477); details: protein: recombinant; tags: N-terminal GST; dsDNA, one strand shown
Summary of the method: as §1

SPIB, sequence (Q01892 whole entry): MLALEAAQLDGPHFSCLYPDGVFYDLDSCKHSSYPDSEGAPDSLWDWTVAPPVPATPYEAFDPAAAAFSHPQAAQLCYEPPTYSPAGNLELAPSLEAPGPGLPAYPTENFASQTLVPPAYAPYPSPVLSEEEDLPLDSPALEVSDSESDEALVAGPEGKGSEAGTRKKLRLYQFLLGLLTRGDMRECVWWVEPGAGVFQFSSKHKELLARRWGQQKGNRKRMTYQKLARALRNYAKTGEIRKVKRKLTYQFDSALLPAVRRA
CRX, sequence (O43186 whole entry): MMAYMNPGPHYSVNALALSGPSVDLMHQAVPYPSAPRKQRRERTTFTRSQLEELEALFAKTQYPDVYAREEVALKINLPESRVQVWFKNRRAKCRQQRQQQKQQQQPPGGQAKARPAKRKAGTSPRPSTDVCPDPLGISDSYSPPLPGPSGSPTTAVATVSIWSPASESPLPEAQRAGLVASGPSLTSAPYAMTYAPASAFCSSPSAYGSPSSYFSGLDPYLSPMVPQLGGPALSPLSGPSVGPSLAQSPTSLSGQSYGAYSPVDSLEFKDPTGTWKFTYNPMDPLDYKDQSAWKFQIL
ELF1, sequence (P32519 whole entry): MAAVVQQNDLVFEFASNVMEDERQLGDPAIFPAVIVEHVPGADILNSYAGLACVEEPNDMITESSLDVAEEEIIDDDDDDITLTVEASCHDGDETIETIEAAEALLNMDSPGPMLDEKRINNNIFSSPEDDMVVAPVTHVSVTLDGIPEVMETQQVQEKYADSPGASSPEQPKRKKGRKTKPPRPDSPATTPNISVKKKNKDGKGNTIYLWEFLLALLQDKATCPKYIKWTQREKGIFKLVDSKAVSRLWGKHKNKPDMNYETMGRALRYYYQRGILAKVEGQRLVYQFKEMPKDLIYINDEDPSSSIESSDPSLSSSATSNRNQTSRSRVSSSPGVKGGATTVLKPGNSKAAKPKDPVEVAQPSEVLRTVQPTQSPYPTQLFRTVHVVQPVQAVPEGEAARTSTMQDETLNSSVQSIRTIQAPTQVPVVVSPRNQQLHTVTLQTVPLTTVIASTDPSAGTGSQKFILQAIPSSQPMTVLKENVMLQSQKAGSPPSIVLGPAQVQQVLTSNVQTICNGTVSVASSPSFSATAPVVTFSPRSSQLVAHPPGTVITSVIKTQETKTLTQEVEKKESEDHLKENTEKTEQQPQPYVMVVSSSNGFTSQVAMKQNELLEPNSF
HSF1, sequence (Q00613 whole entry): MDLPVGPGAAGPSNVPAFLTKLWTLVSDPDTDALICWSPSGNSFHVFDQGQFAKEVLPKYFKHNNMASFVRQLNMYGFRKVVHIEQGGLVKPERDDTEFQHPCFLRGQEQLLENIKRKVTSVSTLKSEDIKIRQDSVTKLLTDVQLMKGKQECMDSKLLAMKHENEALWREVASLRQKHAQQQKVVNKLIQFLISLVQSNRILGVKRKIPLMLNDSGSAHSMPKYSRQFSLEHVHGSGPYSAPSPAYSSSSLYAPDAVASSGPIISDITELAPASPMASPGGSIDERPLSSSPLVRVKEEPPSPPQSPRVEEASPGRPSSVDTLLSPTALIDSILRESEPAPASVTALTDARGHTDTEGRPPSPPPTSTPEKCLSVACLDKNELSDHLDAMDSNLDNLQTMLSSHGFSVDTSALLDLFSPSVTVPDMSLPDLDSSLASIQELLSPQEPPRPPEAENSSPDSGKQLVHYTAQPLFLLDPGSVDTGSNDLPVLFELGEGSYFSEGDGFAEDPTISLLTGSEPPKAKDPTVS
ELF4, sequence (Q99607 whole entry): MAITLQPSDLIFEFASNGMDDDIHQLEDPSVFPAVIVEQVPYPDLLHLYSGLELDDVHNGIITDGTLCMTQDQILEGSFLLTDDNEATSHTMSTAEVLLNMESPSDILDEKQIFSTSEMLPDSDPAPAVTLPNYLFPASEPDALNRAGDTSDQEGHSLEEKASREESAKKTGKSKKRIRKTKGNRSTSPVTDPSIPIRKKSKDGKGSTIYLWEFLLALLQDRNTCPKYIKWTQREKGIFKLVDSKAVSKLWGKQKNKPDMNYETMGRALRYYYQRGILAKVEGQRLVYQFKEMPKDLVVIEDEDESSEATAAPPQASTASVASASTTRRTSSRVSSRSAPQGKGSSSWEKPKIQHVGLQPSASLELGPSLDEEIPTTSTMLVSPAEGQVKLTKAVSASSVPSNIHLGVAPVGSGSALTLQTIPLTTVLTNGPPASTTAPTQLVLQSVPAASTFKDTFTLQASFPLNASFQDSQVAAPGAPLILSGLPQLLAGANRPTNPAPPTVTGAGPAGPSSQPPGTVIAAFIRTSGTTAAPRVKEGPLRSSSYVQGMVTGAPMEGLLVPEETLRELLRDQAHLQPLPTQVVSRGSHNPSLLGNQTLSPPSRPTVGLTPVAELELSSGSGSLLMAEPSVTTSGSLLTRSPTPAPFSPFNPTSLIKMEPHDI
ETV1, sequence (P50549 whole entry): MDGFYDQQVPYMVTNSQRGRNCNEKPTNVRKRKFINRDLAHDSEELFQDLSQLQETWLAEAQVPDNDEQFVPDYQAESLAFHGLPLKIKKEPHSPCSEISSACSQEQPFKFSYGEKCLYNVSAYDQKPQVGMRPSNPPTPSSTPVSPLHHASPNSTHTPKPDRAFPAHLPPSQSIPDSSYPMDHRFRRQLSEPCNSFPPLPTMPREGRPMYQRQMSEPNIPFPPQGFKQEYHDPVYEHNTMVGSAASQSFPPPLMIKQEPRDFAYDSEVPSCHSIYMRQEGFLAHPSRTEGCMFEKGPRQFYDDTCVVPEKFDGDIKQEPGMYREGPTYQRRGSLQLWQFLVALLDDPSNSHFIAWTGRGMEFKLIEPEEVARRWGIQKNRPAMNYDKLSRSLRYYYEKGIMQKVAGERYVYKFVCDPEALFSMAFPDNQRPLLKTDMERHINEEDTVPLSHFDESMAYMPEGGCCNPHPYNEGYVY
ETV5, sequence (P41161 whole entry): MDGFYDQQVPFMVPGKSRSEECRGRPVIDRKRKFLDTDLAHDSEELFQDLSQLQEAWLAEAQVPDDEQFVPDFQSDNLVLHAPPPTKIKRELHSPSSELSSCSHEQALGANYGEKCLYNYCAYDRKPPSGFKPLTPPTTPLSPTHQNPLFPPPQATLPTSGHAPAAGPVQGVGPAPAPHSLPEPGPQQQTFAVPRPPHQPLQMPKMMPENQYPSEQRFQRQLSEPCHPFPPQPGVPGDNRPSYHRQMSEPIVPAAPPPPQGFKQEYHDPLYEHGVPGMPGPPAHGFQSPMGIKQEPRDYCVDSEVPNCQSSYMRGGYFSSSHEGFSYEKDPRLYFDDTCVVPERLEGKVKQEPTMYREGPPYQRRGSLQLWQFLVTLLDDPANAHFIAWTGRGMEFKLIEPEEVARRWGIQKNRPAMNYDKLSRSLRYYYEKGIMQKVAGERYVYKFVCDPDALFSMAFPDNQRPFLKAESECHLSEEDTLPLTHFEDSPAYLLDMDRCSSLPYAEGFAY

For ATGTTA, the binding signal (FLI1) was 1.24 fold enrichment (6-mer frequency, TF over GST control), the binding signal (ELK1) was 1.25 fold enrichment (6-mer frequency, TF over GST control) and the binding signal (GABPA) was 1.26 fold enrichment (6-mer frequency, TF over GST control). The binding signal (ERG) was 1.22 fold enrichment (6-mer frequency, TF over GST control), the binding signal (ELF1) was 1.22 fold enrichment (6-mer frequency, TF over GST control) and the binding signal (EHF) was 1.23 fold enrichment (6-mer frequency, TF over GST control). The binding signal (SPI1) was 1.13 fold enrichment (6-mer frequency, TF over GST control), the binding signal (SPIB) was 1.17 fold enrichment (6-mer frequency, TF over GST control) and the binding signal (ELK3) was 1.15 fold enrichment (6-mer frequency, TF over GST control). The binding signal (FEV) was 1.13 fold enrichment (6-mer frequency, TF over GST control), the binding signal (ETV5) was 1.25 fold enrichment (6-mer frequency, TF over GST control) and the binding signal (HSF1) was 1.12 fold enrichment (6-mer frequency, TF over GST control). For the same sequence, the binding signal (SPIC) was 1.28 fold enrichment (6-mer frequency, TF over GST control), the binding signal (ELF4) was 1.33 fold enrichment (6-mer frequency, TF over GST control) and the binding signal (ELK4) was 1.23 fold enrichment (6-mer frequency, TF over GST control). For the same sequence, the binding signal (ETV2) was 1.24 fold enrichment (6-mer frequency, TF over GST control), the binding signal (ELF3) was 1.17 fold enrichment (6-mer frequency, TF over GST control) and the binding signal (CRX) was 1.31 fold enrichment (6-mer frequency, TF over GST control). The binding signal (ETV1) was 1.3 fold enrichment (6-mer frequency, TF over GST control).
